Laboratory results taken from PubChem BioAssay (EPA / NIEHS).
Calls of active or inactive are those of the source. The calls were made as follows: active = hit-call score of the fitted dose curve at least 0.9, where 1 is the maximum; inactive = score below 0.9.

How the values were obtained:
Details in all cases: mRNA level, 48 h; actives raise or lower the signal
[1] = read-out: Cytochrome P450 (CYP2B6), CYP2B6 (gene 1555); experiment: LTEA_HepaRG_CYP2B6: Life Technologies and Expression Analysis (LTEA) Assay for Cytochrome P450 (CYP2B6) using HepaRG (AID 2283481)
In short: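 Differentiated human HepaRG cells in serum-free induction medium, dosed in duplicate for 48 h over 8 half-log concentrations topping at 100 uM (0.5% DMSO). CYP2B6 mRNA measured by TaqMan qRT-PCR, normalized to ACTB, GAPDH, POLR2A; bidirectional fit versus DMSO.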

[2] = read-out: Cytochrome P450 2C19 (Homo sapiens) (UniProt P33261); experiment: LTEA_HepaRG_CYP2C19: Life Technologies and Expression Analysis (LTEA) Assay for CYP2C19 using HepaRG (AID 2283482)
In short: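 Differentiated HepaRG cells in serum-free induction medium exposed 48 h in duplicate, 8 concentrations from 100 uM by half-log steps in 0.5% DMSO. CYP2C19 mRNA measured by TaqMan qRT-PCR, normalized to ACTB, GAPDH, POLR2A. Bidirectional fit versus DMSO.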

CYP2C8 (gene 1558) = experiment: LTEA_HepaRG_CYP2C8: Life Technologies and Expression Analysis (LTEA) Assay for CYP2C8 using HepaRG (AID 2283483)
In short: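 Differentiated HepaRG cells in serum-free induction medium exposed 48 h in duplicate to 8 half-log concentrations from 100 uM in 0.5% DMSO. CYP2C8 mRNA by qRT-PCR normalized to ACTB, GAPDH, POLR2A; bidirectional fit versus DMSO.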

CYP2C9 (gene 1559) = experiment: LTEA_HepaRG_CYP2C9: Life Technologies and Expression Analysis (LTEA) Assay for CYP2C9 using HepaRG (AID 2283484)
In short: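 Differentiated human HepaRG cells in serum-free induction medium were exposed 48 h to chemicals in 8-point half-log series from 100 uM (0.5% DMSO), in duplicate. CYP2C9 mRNA was measured by qRT-PCR, normalized to ACTB/GAPDH/POLR2A, with bidirectional fitting versus DMSO.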

CYP2E1 (gene 1571) = experiment: LTEA_HepaRG_CYP2E1: Life Technologies and Expression Analysis (LTEA) Assay for CYP2E1 using HepaRG (AID 2283485)
In short: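 Human liver line HepaRG, plated 48 h, then serum-free induction medium + chemical x 48 h; 8-pt CRC from 100 uM, half-log, 0.5% DMSO, n=2. Readout: CYP2E1 mRNA qRT-PCR vs ACTB/GAPDH/POLR2A; bidirectional fit vs DMSO.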

CYP4A11 (gene 1579) = experiment: LTEA_HepaRG_CYP4A11: Life Technologies and Expression Analysis (LTEA) Assay for CYP4A11 using HepaRG (AID 2283486)
In short: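 Differentiated HepaRG cells, 48 h after plating, exposed in duplicate for 48 h to 8 half-log concentrations up to 100 uM in 0.5% DMSO in serum-free induction medium. CYP4A11 mRNA measured by TaqMan qRT-PCR, normalized to ACTB, GAPDH and POLR2A.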

[3] = read-out: Cytochrome P450 3A4 (Homo sapiens) (UniProt P08684); experiment: LTEA_HepaRG_CYP3A4: Life Technologies and Expression Analysis (LTEA) Assay for CYP3A4 using HepaRG (AID 2283487)
In short: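 HepaRG, 48 h exposure, 8-pt CRC from 100 uM (half-log), 0.5% DMSO, duplicates; serum-free induction medium. Readout: CYP3A4 mRNA, qRT-PCR, ACTB/GAPDH/POLR2A normalization. Bidirectional fit vs DMSO.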

[4] = read-out: DNA damage-inducible transcript 3 (DDIT3), DDIT3 (gene 1649); experiment: LTEA_HepaRG_DDIT3: Life Technologies and Expression Analysis (LTEA) Assay for DNA damage-inducible transcript 3 (DDIT3) using HepaRG (AID 2283488)
In short: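 HepaRG plated 48 h, switched to serum-free induction medium, dosed 48 h (100 uM top, half-log, 8 pts, 0.5% DMSO, n=2); RNA isolated; DDIT3 by qRT-PCR; bidirectional curve fit vs DMSO.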

[5] = read-out: Pro-epidermal growth factor (Homo sapiens) (UniProt P01133); experiment: LTEA_HepaRG_EGF: Life Technologies and Expression Analysis (LTEA) Assay for Epidermal growth factor (EGF) using HepaRG (AID 2283489)
In short: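 HepaRG cells (~100,000/well, 48 h pre-culture) exposed in duplicate for 48 h in serum-free induction medium to 8 half-log concentrations up to 100 uM in 0.5% DMSO. EGF mRNA by qRT-PCR, normalized to ACTB/GAPDH/POLR2A; bidirectional fit versus DMSO.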

[6] = read-out: Early growth response protein 1 (EGR1) transcription factor, EGR1 (gene 1958); experiment: LTEA_HepaRG_EGR1: Life Technologies and Expression Analysis (LTEA) Assay for Early growth response protein 1 (EGR1) transcription factor using HepaRG (AID 2283490)
In short: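 Differentiated HepaRG cells in serum-free induction medium exposed 48 hours, duplicate, to 8 half-log concentrations up to 100 uM in 0.5% DMSO. EGR1 mRNA measured by TaqMan qRT-PCR, normalized to ACTB, GAPDH, POLR2A; bidirectional fit versus DMSO.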

Chain of Cytochrome P450 3A4 (Homo sapiens) (P08684 whole entry, looked up): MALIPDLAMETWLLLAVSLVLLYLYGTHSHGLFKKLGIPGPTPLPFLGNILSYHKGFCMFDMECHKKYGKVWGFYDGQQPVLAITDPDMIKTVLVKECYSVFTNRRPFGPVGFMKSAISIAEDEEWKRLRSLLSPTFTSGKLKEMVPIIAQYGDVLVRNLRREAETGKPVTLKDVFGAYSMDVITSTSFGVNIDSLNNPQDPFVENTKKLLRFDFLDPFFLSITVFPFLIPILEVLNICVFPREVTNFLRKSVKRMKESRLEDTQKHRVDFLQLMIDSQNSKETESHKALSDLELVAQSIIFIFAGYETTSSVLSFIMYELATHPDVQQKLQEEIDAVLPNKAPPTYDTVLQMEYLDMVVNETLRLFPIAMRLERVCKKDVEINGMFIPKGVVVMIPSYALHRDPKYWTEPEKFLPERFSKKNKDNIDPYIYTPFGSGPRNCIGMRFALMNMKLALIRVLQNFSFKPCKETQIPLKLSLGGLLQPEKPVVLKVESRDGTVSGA
Chain of Cytochrome P450 2C19 (Homo sapiens) (P33261 whole entry, looked up): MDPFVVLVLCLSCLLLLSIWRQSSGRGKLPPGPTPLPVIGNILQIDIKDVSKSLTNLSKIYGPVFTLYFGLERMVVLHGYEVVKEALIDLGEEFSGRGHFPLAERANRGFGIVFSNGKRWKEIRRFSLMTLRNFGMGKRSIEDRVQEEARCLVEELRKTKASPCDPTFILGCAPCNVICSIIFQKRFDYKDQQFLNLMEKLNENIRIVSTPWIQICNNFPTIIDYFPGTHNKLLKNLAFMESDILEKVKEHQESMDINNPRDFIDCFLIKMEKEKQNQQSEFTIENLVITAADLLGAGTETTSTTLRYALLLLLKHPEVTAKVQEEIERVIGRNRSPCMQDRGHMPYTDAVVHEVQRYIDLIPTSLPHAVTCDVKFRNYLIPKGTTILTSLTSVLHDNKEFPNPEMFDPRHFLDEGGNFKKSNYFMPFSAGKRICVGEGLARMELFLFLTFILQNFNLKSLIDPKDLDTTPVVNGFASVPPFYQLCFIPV

Compound | outcome [1] | outcome [2] | outcome (CYP2C8 (gene 1558)) | outcome (CYP2C9 (gene 1559)) | outcome (CYP2E1 (gene 1571)) | outcome (CYP4A11 (gene 1579)) | outcome [3] | outcome [4] | outcome [5] | outcome [6] | AC50 [1] | AC50 [2] | AC50 (CYP2C9 (gene 1559)) | AC50 (CYP2E1 (gene 1571)) | AC50 (CYP4A11 (gene 1579)) | AC50 [3] | AC50 [4] | AC50 (CYP2C8 (gene 1558))
CC(C)CCCCCCCOC(=O)CCCCC(=O)OCCCCCCCC(C)C | inactive | inactive | inactive | inactive | inactive | inactive | inactive | inactive | inactive | inactive | – | – | – | – | – | – | – | –
CCc1cc(SCc2sc(-c3ccc(C(F)(F)F)cc3)nc2CN2CCN(c3ccc(OC)cc3)CC2)ccc1OCC(=O)O | – | – | inactive | – | – | – | – | – | inactive | – | 7.48 µM (active) | 7.52 µM (active) | 76.6 µM (active) | 75.4 µM (active) | 74.7 µM (active) | 7.66 µM (active) | 3.85 µM (active) | –
COc1ccc(-n2nc(C(F)F)cc2-c2ccc(S(C)=O)cc2)cc1 (stereo not given) | – | – | inactive | inactive | – | – | – | inactive | inactive | inactive | 13.4 µM (active) | 26.8 µM (active) | – | 25 µM (active) | 68.8 µM (active) | 17.1 µM (active) | – | –
O=C(O)CCN(C1(C(=O)NO)CCCC1)S(=O)(=O)c1ccc(Oc2ccc(F)cc2)cc1 | inactive | inactive | inactive | inactive | inactive | inactive | – | inactive | inactive | – | – | – | – | – | – | 22.8 µM (active) | – | –
Nc1ccc(Nc2ccccc2)cc1 | – | inactive | inactive | inactive | – | inactive | inactive | inactive | inactive | – | 33.7 µM (active) | – | – | 71.2 µM (active) | – | – | – | –
Nc1cccc(N)c1 | inactive | inactive | inactive | inactive | inactive | inactive | inactive | inactive | inactive | – | – | – | – | – | – | – | – | –
Cn1c(=O)c2c(ncn2C)n(C)c1=O | – | inactive | inactive | inactive | inactive | inactive | inactive | inactive | inactive | inactive | 50 µM (active) | – | – | – | – | – | – | –
CCOC(=O)COc1ccc2c(c1)CC(NCC(O)c1cccc(Cl)c1)CC2 (stereo not given) | – | inactive | inactive | inactive | inactive | inactive | inactive | inactive | inactive | – | 0.947 µM (active) | – | – | – | – | – | – | –
CCn1nc(Cc2ccccc2)cc1C1CCN(C[C@H]2C[C@H](N(C)[C@@H](C(=O)O)C(C)C)C[C@@H]2c2cccc(F)c2)CC1 | – | – | – | – | – | – | inactive | – | inactive | – | 13.7 µM (active) | 17.6 µM (active) | 27.8 µM (active) | 20.4 µM (active) | 50 µM (active) | – | 50 µM (active) | 24.6 µM (active)
CCNc1ccccc1 | – | inactive | inactive | inactive | inactive | inactive | inactive | inactive | inactive | inactive | 28.3 µM (active) | – | – | – | – | – | – | –
O=C(O)c1cc(N=Nc2ccc(S(=O)(=O)Nc3ccccn3)cc2)ccc1O | inactive | inactive | inactive | inactive | inactive | inactive | – | inactive | inactive | inactive | – | – | – | – | – | – | – | –
O=C(O)CC(O)C(=O)O (stereo not given) | inactive | inactive | inactive | inactive | inactive | inactive | inactive | inactive | inactive | inactive | – | – | – | – | – | – | – | –
O=C(NS(=O)(=O)/C=C/c1ccccc1)c1ccc(F)cc1Cl | – | – | inactive | inactive | – | inactive | – | inactive | inactive | – | 0.459 µM (active) | 2.51 µM (active) | – | – | – | 11.3 µM (active) | – | –
On1ccccc1=S | inactive | inactive | inactive | inactive | inactive | inactive | inactive | inactive | – | inactive | – | – | – | – | – | – | – | –
C=CC(=C)CCC=C(C)C | inactive | inactive | inactive | inactive | – | inactive | inactive | inactive | inactive | – | – | – | – | – | – | – | – | –
CC(=O)OC[C@H]1O[C@@](COC(C)=O)(O[C@H]2O[C@H](COC(C)=O)[C@@H](OC(C)=O)[C@H](OC(C)=O)[C@H]2OC(C)=O)[C@@H](OC(C)=O)[C@@H]1OC(C)=O | inactive | inactive | inactive | inactive | inactive | inactive | inactive | inactive | inactive | inactive | – | – | – | – | – | – | – | –
COC(=O)c1ccccc1O | inactive | inactive | inactive | inactive | – | inactive | inactive | inactive | inactive | – | – | – | – | – | – | – | – | –
CC[C@H]1CC[C@H](NCc2cc3c(cc2OC)[C@H]2C[C@H]2C(=O)N3C)[C@H](c2ccccc2)N1 | – | – | – | inactive | – | – | – | – | inactive | – | 11.7 µM (active) | 10.8 µM (active) | – | – | 81.8 µM (active) | 14.2 µM (active) | 50 µM (active) | 11.1 µM (active)
CC/C(=C\C(=N/O)C(N)=O)C(C)[N+](=O)[O-] (stereo not given) | inactive | inactive | inactive | inactive | – | inactive | inactive | inactive | inactive | – | – | – | – | – | – | – | – | –
CCN(C(=O)c1cc(C)cc(OC[C@H](C)Nc2ccncc2)c1)C(C)C | – | – | – | – | – | – | – | – | inactive | – | 7.91 µM (active) | 8.16 µM (active) | 56.6 µM (active) | – | 33.8 µM (active) | 8.63 µM (active) | 48 µM (active) | 58.4 µM (active)
C1=CCCC=CCCC=CCC1 | inactive | inactive | inactive | inactive | inactive | inactive | inactive | inactive | inactive | inactive | – | – | – | – | – | – | – | –
